# Laboratory results reported in PubChem BioAssay (EPA / NIEHS).
# “And” between values parts separate entries of the source, which are not always exact repeats. Equal values may be shown once. The source holds several records for some structures; these can differ, active in one and inactive in another. The source made the active and inactive calls. Rule for the calls: active = hit-call score of the fitted dose curve at least 0.9, where 1 is the maximum; inactive = score below 0.9.
# Read-out: Intercellular Adhesion Molecule 1 (ICAM1), ICAM1 (gene 3383)
# Assay: BSK_hDFCGF_ICAM1: BioMAP Diversity Plus: hDFCGF Assay for Intercellular Adhesion Molecule 1 (ICAM1) Biomarker Activity (AID 2284287)
# Conditions: primary human foreskin fibroblasts
# In short: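 ICAM-1 ELISA readout 24 h after dosing, DMSO as baseline, in human dermal foreskin fibroblast cultures. Cytotoxicity checked in parallel wells by SRB staining (0.1% SRB, 10% TCA fixation, 560 nm).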
Compound,outcome,AC50
O=C(O)C(F)(OC(F)(F)C(F)(OC(F)(F)C(F)(OC(F)(F)C(F)(F)C(F)(F)F)C(F)(F)F)C(F)(F)F)C(F)(F)F (stereo not given),inactive,–
FC(F)(F)C(F)(F)C(F)(F)C(F)(F)C(F)(F)C(F)(F)CCS,inactive,–
FC(F)(F)C(F)(F)C(F)(F)C(F)(F)CCI,inactive,–
O=C(O)C(F)(F)C(F)(F)C(F)(F)F,inactive,–
O=C(O)C(F)(F)C(F)(F)C(F)(F)C(F)(F)C(F)(F)C(F)(F)C(F)(F)C(F)(F)C(F)(F)C(F)(F)C(F)(F)C(F)(F)C(F)(F)F,inactive,–
OCC(F)(F)C(F)(F)C(F)(F)F,inactive,–
FC(F)(F)C(F)(F)C(F)(F)C(F)(F)C(F)(F)C(F)(F)C(F)(F)Br,inactive,–
OCC(F)(F)C(F)(F)C(F)(F)C(F)(F)C(F)(F)C(F)(F)F,inactive,–
C=CC(=O)OCC(F)(F)C(F)(F)C(F)(F)C(F)(F)COC(=O)C=C,–,10.6 µM (active) and 10.3 µM (active)
C=C(C)C(=O)OCC(F)(F)C(F)(F)C(F)(F)F,inactive,–
FC(F)(F)C(F)(F)CNCC(F)(F)C(F)(F)F,inactive,–
COC(=O)CCC(F)(F)C(F)(F)C(F)(F)C(F)(F)F,inactive,–

# Read-out: CD40, CD40 (gene 958)
# Assay: BSK_IMphg_CD40: BioMAP Diversity Plus: IMphg Assay for CD40 Biomarker Activity (AID 2284288)
# Conditions: primary human endothelial cells with macrophages
# In short: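 ELISA read-out of cell-surface CD40 at 24 h in human venular endothelial cell/macrophage co-cultures. Activity fitted in the positive direction against DMSO; parallel SRB staining (560 nm) gauges overt cytotoxicity.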
Compound,outcome,AC50
O=C(O)C(F)(OC(F)(F)C(F)(OC(F)(F)C(F)(OC(F)(F)C(F)(F)C(F)(F)F)C(F)(F)F)C(F)(F)F)C(F)(F)F (stereo not given),inactive,–
FC(F)(F)C(F)(F)C(F)(F)C(F)(F)C(F)(F)C(F)(F)CCS,inactive,–
C=C(C)C(=O)OCC(F)(F)C(F)(F)C(F)(F)C(F)(F)C(F)(F)C(F)(F)C(F)(F)F,inactive,–
FC(F)(F)C(F)(F)C(F)(F)C(F)(F)CCI,inactive,–
O=C(O)C(F)(F)C(F)(F)C(F)(F)F,inactive,319 nM (active)
N=C(N)C(F)(F)C(F)(F)C(F)(F)C(F)(F)C(F)(F)C(F)(F)C(F)(F)F,inactive,–
O=C(O)C(F)(OC(F)(F)C(F)(OC(F)(F)C(F)(F)C(F)(F)F)C(F)(F)F)C(F)(F)F (stereo not given),inactive,–
O=C(O)C(F)(F)C(F)(F)C(F)(F)C(F)(F)C(F)(F)C(F)(F)C(F)(F)C(F)(F)C(F)(F)C(F)(F)C(F)(F)C(F)(F)C(F)(F)F,inactive,–
FC(F)(F)C(F)(F)C(F)(F)N(C(F)(F)C(F)(F)C(F)(F)F)C(F)(F)C(F)(F)C(F)(F)F,inactive,–
O=C(O)C=C(C(F)(F)F)C(F)(F)F,inactive,–
O=C(O)C(F)(F)C(F)(F)F,inactive,–
FC(F)(I)C(F)(F)C(F)(F)C(F)(F)I,inactive,–
OCC(F)(F)C(F)(F)C(F)(F)F,inactive,–
FC(F)(F)C(F)(F)C(F)(F)C(F)(F)C(F)(F)C(F)(F)C(F)(F)Br,inactive,–
OCC(F)(F)C(F)(F)C(F)(F)C(F)F,inactive,–
OCCCC(F)(F)C(F)(F)C(F)(F)C(F)(F)C(F)(F)C(F)(F)C(F)(F)F,–,42.5 µM (active) and 53 µM (active)
O=S(=O)(OCC(F)F)C(F)(F)F,inactive,–
O=S(=O)(O)C(F)(F)C(F)(F)C(F)(F)C(F)(F)C(F)(F)C(F)(F)C(F)(F)F,inactive,–
OCC(F)(F)C(F)(F)C(F)(F)C(F)(F)C(F)(F)C(F)(F)F,inactive,–
C=CC(=O)OCC(F)(F)C(F)(F)C(F)(F)C(F)(F)COC(=O)C=C,–,18.8 µM (active) and 25 µM (active)
O=C(O)C(F)(F)C(F)(F)C(F)(F)C(F)(F)C(F)(F)C(F)(F)C(F)(F)C(F)(F)C(F)(F)C(F)F,inactive,–
C=C(C)C(=O)OCC(F)(F)C(F)(F)C(F)(F)F,inactive,–
FC(F)(F)C(F)(F)CNCC(F)(F)C(F)(F)F,inactive,–
COC(=O)CCC(F)(F)C(F)(F)C(F)(F)C(F)(F)F,inactive,–
CC(C)(C)C(=O)CC(=O)C(F)(F)C(F)(F)C(F)(F)F,inactive,–
O=C(O)C(F)(F)C(F)(F)C(F)(F)C(F)(F)C(F)(F)C(F)(F)C(F)(F)C(F)(F)Cl,–,44.5 µM (active) and 46.5 µM (active)
OCC(F)(F)C(F)(F)C(F)(F)C(F)(F)C(F)(F)C(F)F,inactive,1790 nM (active)

# Read-out: TIMP metallopeptidase inhibitor 2 (TIMP2), TIMP2 (gene 7077)
# Assay: BSK_hDFCGF_TIMP2: BioMAP Diversity Plus: hDFCGF Assay for TIMP metallopeptidase inhibitor 2 (TIMP2) Biomarker Activity (AID 2284289)
# Conditions: primary human foreskin fibroblasts
# In short: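 Primary human foreskin fibroblasts in the hDFCGF system, dosed for 24 h; TIMP-2 level measured by ELISA, fitted in the positive direction against DMSO; cytotoxicity checked in parallel by sulforhodamine B total protein staining.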
Compound,outcome,AC50
O=C(O)C(F)(OC(F)(F)C(F)(OC(F)(F)C(F)(OC(F)(F)C(F)(F)C(F)(F)F)C(F)(F)F)C(F)(F)F)C(F)(F)F (stereo not given),inactive,–
FC(F)(F)C(F)(F)C(F)(F)C(F)(F)CCI,inactive,–
FC(F)(F)C(F)(F)C(F)(F)N(C(F)(F)C(F)(F)C(F)(F)F)C(F)(F)C(F)(F)C(F)(F)F,inactive,–
FC(F)(F)C(F)(F)C(F)(F)C(F)(F)C(F)(F)C(F)(F)C(F)(F)Br,inactive,–
OCCCC(F)(F)C(F)(F)C(F)(F)C(F)(F)C(F)(F)C(F)(F)C(F)(F)F,–,14.4 µM (active) and 16.8 µM (active)
O=S(=O)(OCC(F)F)C(F)(F)F,inactive,–
FC(F)(F)C(F)(F)CNCC(F)(F)C(F)(F)F,inactive,–
COC(=O)CCC(F)(F)C(F)(F)C(F)(F)C(F)(F)F,inactive,–
OCC(F)(F)C(F)(F)C(F)(F)C(F)(F)C(F)(F)C(F)F,inactive,–
